# The whole screen tested about 290,000 compounds, of which about 2,600 (0.9%) were called active. Only a selection was taken, and actives are over-represented in it overall. A number with no mark means an inactive call.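 How the source made its calls: active means inhibition above the mean of all tested compounds plus 3 SD, cutoff set per screening run (cut at about 7.5% in these data); inactive means the rest.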
# Tested on: VIM-2 metallo-beta-lactamase (Pseudomonas aeruginosa)
# Assay: VIM-2 metallo-beta-lactamase inhibitors, primary screen, biochemical, epi-absorbance readout, Pseudomonas aeruginosa enzyme (AID 1527);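 further: red hydrolysis product quenches plate fluorescence so inhibitors raise well fluorescence; 0% = enzyme with DMSO and 100% = DMSO without enzyme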
# Conditions: purified VIM-2, nitrocefin hydrolysis, epi-absorbance fluorescence; at 5.6 µM; hits give high values
row,SMILES,inhibition
1,Cc1ccc(C2CCN(C(=S)Nc3cccc(Cl)c3)C2)cc1 (stereo not drawn),-1.21%
2,CN(C)/C=C1/C(=O)Nc2ccccc21,-0.22%
3,Fc1ccc(-c2ccc(CNCc3ccccn3)o2)cc1Cl,38% (active)
4,COc1ccc(Cc2nnc(NC(=O)Cc3cccs3)s2)cc1,-3.71%
5,CC1CCCC(C)N1CCCNC(=O)c1cc2c(=O)n(C)c3ccccc3c2n1C (stereo not drawn),21.7% (active)
6,O=C(COc1ccc2c3c(c(=O)oc2c1)CCC3)NC1CCCCC1,-1.01%
7,NC(=O)COc1ccc2c3c(c(=O)oc2c1)CCCCC3,7.97% (active)
8,Oc1ccc(-c2cccc(-c3ccc(O)cc3)c2)cc1,-2.2%
9,Cc1nn(-c2ccccc2)c(C)c1NC(=O)COc1ccc(Cl)cc1Cl,-1.49%
10,CC(=O)c1ccc(-c2ccc(Cn3c(C)nc4cc(N)c(C)nc43)cc2)cc1,21.7% (active)
11,O=C(NCC1CCCO1)c1ccccc1-c1nc(-c2ccccc2Cl)no1 (stereo not drawn),-2.71%
12,CCN(CC)CCN1C(=O)C2C(C(=O)Nc3ccc(Br)cc3)C3C=CC2(O3)C1C(=O)NC1CCCCC1 (stereo not drawn),-0.9%
13,Cc1ccc2nc(C)c3c(c2c1)N(c1ccccc1)CC3,14.6% (active)
14,CC(C)Oc1ccc(CN2CCC(n3nccc3NC(=O)c3cccnc3)CC2)cc1,-0.44%
15,COC(=O)CN1C(=O)[C@H]2[C@@H](C3CC3)N3C(=O)CN(Cc4ccc(-c5ccccc5)cc4)C(=O)[C@@]3(Cc3ccccc3)[C@H]2C1=O,-2.72%
16,CC1CCN(C2=NC(=O)/C(=C/c3ccc(O)cc3)S2)CC1,1.8%
17,COc1ccc(CCNc2nc3ccc(C)cc3n3cnnc23)cc1OC,0.51%
18,CCOC(=O)C1(Cc2ccccc2C)CCCN(C(=O)CCc2c(C)noc2C)C1 (stereo not drawn),0.38%
19,O=c1c2ccccc2oc2nc(C3CCCCC3)n(Cc3ccco3)c(=O)c12,-2.32%
20,COc1ccc(CSc2nnnn2-c2ccc(C(=O)O)cc2)cc1,-2.38%
21,COc1cccc(CNC(=O)Cn2c(=O)oc3cc(S(=O)(=O)N4CCCCC4)ccc32)c1,-0.65%
22,O=S(=O)(Nc1cccc(-n2cnnn2)c1)c1cnc(Cl)c(Cl)c1,-1.96%
23,COc1cccc(N(C(=O)c2snc(C(N)=O)c2N)C(C(=O)NCC2CCCO2)c2c[nH]c3ccccc23)c1 (stereo not drawn),-0.46%
24,CCOC(=O)N1CCN(C(=O)C2CCN(S(=O)(=O)c3cc(Cl)ccc3OCC)CC2)CC1,-1.98%

row,SMILES,inhibition
1,COc1ccc(C(CNC(=O)COc2ccccc2OC)N2CCCCC2)cc1 (stereo not drawn),-0.07%
2,O=C(COc1ccccc1[N+](=O)[O-])NC1CC1,-2.67%
3,O=c1c2ccccc2oc2nc3n(c(=O)c12)CCCS3,8.39% (active)
4,CC(=O)c1cccc(NC(=O)C2CCCN(S(=O)(=O)c3cccc4nonc34)C2)c1 (stereo not drawn),-0.2%
5,C=CCn1c(-c2ccc3[nH]c(C)c(C)c3c2)n[nH]c1=S,5.39%
6,CCOc1ccccc1NC(=S)N1CCN(c2cccc(C)c2C)CC1,-0.35%
7,Cc1cc(Cl)nc(NC(=O)Nc2cccc(Cl)c2)n1,1.05%
8,O=C1c2ccccc2C(=O)c2c1cccc2N1CCN(CCO)CC1,8.84% (active)
9,CCN(CC)C(=O)CSC(Nc1cccc(F)c1)=C(C#N)C#N,-4.85%
10,COc1ccc(C(=O)C2CCCN(C(=O)c3cc(C)on3)C2)cc1F (stereo not drawn),-2.54%
11,CN1CCN(c2ccc(NC(=O)c3ccc4c(c3)[nH]c(=O)n4Cc3ccc(F)cc3)cc2)CC1,17.6% (active)
12,CCOC(=O)N1CCN(Cc2nnc(-c3ccccc3Cl)o2)CC1,-1.67%
13,CCOc1cc(/C=C2\SC(N3CCCC(C)C3)=NC2=O)ccc1O (stereo not drawn),14.7% (active)
14,O=C(CNC(=O)OCc1ccccc1)Oc1cc2oc(=O)cc(-c3ccccc3)c2cc1Cl,2.38%
15,CC(=O)Nc1ccccc1Sc1ccc2c3c(cccc13)C(=O)N(c1ccc(C)cc1)C2=O,-3.98%
16,CCc1cc(C(N)=O)c(NC(=O)c2ccc(OC)cc2)s1,-2.73%
17,CCOC(=O)N1CCN(S(=O)(=O)N2CCCC(C(=O)NCCCN3CCC(C)CC3)C2)CC1 (stereo not drawn),-0.26%
18,CCCCc1cc(=O)oc2c(C)c(OCC(=O)N3CCC(C(N)=O)CC3)ccc12,-1.28%
19,COCC(=O)N1CCc2ccc(NC(=O)c3ccccc3Cl)cc2C1,-2.32%
20,CNC[C@H](CC1CCCCC1)NC[C@H](NCCC1CCCC1)[C@H](C)O,2.09%
21,COc1ccc(C(=O)Nc2nc(-c3ccc(S(=O)(=O)N4CCOCC4)cc3)cs2)cc1,-4.64%
22,COc1ccc(/C=N/Nc2nc3ccccc3o2)cc1OC,-2.44%
23,Cc1nccc(-c2ccc(-n3c(C)ccc3C)cc2)n1,-2.42%
24,Cc1cc(C)c2nc3nc(C)cc(C)c3c(N)c2c1,23.4% (active)

row,SMILES,inhibition
1,Cc1nc2sc(C(=O)c3ccccc3)c(N)c2c2c1CCCC2,2.15%
2,Cc1ccccc1C(=O)NC(=S)NC1CC1,-2.76%
3,COc1nc(N=C(N)N)nc2c(C)cccc12,14.3% (active)
4,Cc1occc(=O)c1OCc1ccc(F)cc1,-1.42%
5,COCCNC(=O)c1ccccc1NS(=O)(=O)c1ccc(C)c([N+](=O)[O-])c1,0.45%
6,COc1ccccc1N(C)C(=O)c1cc(S(=O)(=O)N2CCc3ccccc32)cn1C,-4.13%
7,O=C(NNS(=O)(=O)c1ccccc1)c1cnn(-c2ccc(Cl)cc2)c1C(F)(F)F,-0.91%
8,C=CCOCCN(C)C1=NS(=O)(=O)c2ccccc21,-0.19%
9,O=C(CCc1ccccc1)NNC(=O)COc1ccc(Cl)cc1,-4.89%
10,CCN(CC)CCCNC(=O)c1cn(C)c2ccc(S(=O)(=O)N(C)C3CCCCC3)cc2c1=O,2.02%
11,O=C(CSc1ccc(-c2ccco2)nn1)Nc1cccc(F)c1,-1.64%
12,COCCNC(=O)c1ccc(-n2c(SCc3cccnc3)nc3ccccc3c2=O)cc1,-1.16%
13,CCCN(CCC)CCNC(=O)c1cc2c(C)nc3ccccc3c2o1,10.2% (active)
14,Cc1ccc(C)c(CN2CCC(CNC(=O)Nc3ccc(C)c(F)c3)CC2)c1,-1.95%
15,CCn1c(=N)c(C(=O)NCCCOC)cc2c(=O)n3cccc(C)c3nc21,10.5% (active)
16,COCCNc1cc(NCCOC)c([N+](=O)[O-])cc1[N+](=O)[O-],-3.48%
17,CC(=O)c1ccc2c(ccc3ccccc32)c1,-0.35%
18,COc1ccccc1NC(=O)c1cc(N2C(=O)C3C4CCC(C4)C3C2=O)ccc1Cl (stereo not drawn),-0.65%
19,O=C1Nc2ccccc2/C1=C/c1ccnc2ccccc12,8.11% (active)
20,Cc1nc2ccccc2c2oc(C(=O)NCCCN3CCC(C)CC3)cc12,16.2% (active)
21,C=CCn1c(-c2sc(-c3ccccc3)nc2C)n[nH]c1=S,-5.93%
22,CCOC(=O)N1CCC(N2Cc3cccc(C(=O)Nc4ccc(S(=O)(=O)N(CC)CC)cc4)c3C2=O)CC1,1.9%
23,Cc1cc(=O)oc2ccc(OCC(=O)O)cc12,-3.22%
24,CC1CC(NC(=O)/C(C#N)=C/c2ccc[nH]2)CC(C)(C)C1 (stereo not drawn),-3.17%

row,SMILES,inhibition
1,Cc1cc2occ(CC(=O)NNC(=O)c3ccccc3F)c2cc1C,-1.98%
2,Cc1cccc(N(C)C(=O)c2cc3c(=O)[nH]c4ccc(C)cc4c3s2)c1,-1.79%
3,COc1ccc2nc(/N=C(\N)NC(=O)Nc3ccccc3)nc(C)c2c1,-0.81%
4,Nc1c(C(=O)c2cccs2)sc2nsc(SCCN3CCCCC3)c12,13.6% (active)
5,Cc1c(OC(C)C(=O)N[C@@H](Cc2ccccc2)C(=O)O)ccc2c3c(c(=O)oc12)CCCC3 (stereo partly drawn),6.52%
6,O=C(COc1ccc2c3c(c(=O)oc2c1)CCCC3)NCC(O)c1ccccc1 (stereo not drawn),6.2%
7,CCOc1cc(/C=C2\SC(N3CCCCC3)=NC2=O)ccc1O,14.9% (active)
8,COc1ccc(/C=N/N(C)C2=NS(=O)(=O)c3ccccc32)cc1OC,18.5% (active)
9,Cc1cc(Nc2ccc(N3CCOCC3)cc2)c2cccc(C)c2n1,2.18%
10,O=C(Oc1c(-c2ccco2)oc2ccccc2c1=O)c1cccnc1,0.08%
11,CC(=O)c1ccc(Cc2ncc(C(F)(F)F)cc2Cl)s1,-0.62%
12,Cc1cc(Cl)c2oc(C(=O)NC(C)c3ccncn3)c(C)c2c1 (stereo not drawn),-1.68%
13,CCOc1c(OC)cccc1C(=O)NCC1(c2ccccc2)CCCC1,-2.24%
14,CN1CCN(c2ccc(NC(=O)COc3ccc(Cl)cc3Cl)cc2)CC1,11.7% (active)
15,COc1ccc(OC)c(S(=O)(=O)n2c([N+](=O)[O-])cnc2C)c1,-2.01%
16,O=[N+]([O-])c1ccccc1/C=C/CN1CCCC(CO)C1 (stereo not drawn),-0.68%
17,c1ccc(-c2cc(-c3ccccc3)[nH]n2)cc1,-2.1%
18,Cc1nnc(SCC(=O)NCc2cccs2)[nH]c1=O,-0.38%
19,CCn1cc(S(=O)(=O)c2cccc(C)c2)c(=O)c2cc(F)c(N3CCN(C)CC3)cc21,12.1% (active)
20,Cc1ccc(CN(N=Nc2nonc2N)c2nonc2N)c(C)c1,-1.22%
21,C/C(N)=C(/C#N)C(=O)COC(=O)C1=NN(c2ccccc2)C(=O)CC1,-2.51%

# — PubChem BioAssay AID1527 (The Scripps Research Institute Molecular Screening Center, 2009)
